ERb coact inh = blocks coactivator binding to human estrogen receptor beta; Q92731; TR-FRET ER-beta LBD / SRC1-Cy5 peptide binding; receptor agonist-loaded with 1 µM estradiol; inhibition, % at 25.6 µM; 86,000 tested, 1.3% active; AID 633;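 active = compounds whose percent inhibition of the receptor-coactivator binding signal exceeds about 50% in the single-dose screen, limit read from the data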
Target sequence (Q92731 whole entry, looked up, the tested form may be a part): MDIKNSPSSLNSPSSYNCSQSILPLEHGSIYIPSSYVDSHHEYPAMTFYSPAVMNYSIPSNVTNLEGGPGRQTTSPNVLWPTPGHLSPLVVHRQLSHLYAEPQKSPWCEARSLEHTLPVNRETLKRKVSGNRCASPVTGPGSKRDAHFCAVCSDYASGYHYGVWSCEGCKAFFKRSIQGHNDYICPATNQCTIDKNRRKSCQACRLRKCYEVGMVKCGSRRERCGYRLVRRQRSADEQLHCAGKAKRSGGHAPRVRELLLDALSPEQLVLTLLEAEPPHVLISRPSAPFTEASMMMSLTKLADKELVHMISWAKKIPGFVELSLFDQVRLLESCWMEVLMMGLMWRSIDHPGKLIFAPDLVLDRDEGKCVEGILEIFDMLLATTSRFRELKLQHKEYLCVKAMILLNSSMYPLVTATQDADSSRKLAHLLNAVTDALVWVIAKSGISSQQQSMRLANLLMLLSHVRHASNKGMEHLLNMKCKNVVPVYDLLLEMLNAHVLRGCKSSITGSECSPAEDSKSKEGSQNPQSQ
ERa SRC1 pot = enhances coactivator binding to human estrogen receptor alpha. coactivator binding (% of control), % at 25.6 µM. P03372. AID 639. 86,000 tested, 1.3% active. TR-FRET ERalpha-LBD/SRC-Cy5 coactivator binding, 2 h; 100 = basal binding, no effect; in the data active = activity above about 200%;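 note: binding measured in presence of low estradiol as agonist stimulus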
EphB4 ephrin blk = EphB4-ephrin-B2 interaction antagonism | inhibition, % at 7 µM | P54760 | 97,000 tested, 0.15% active | AID 720 | EphB4 LBD / TNYL-RAW-Alexa532 peptide, fluorescence polarization;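 active = inhibition above the screen-wide mean inhibition plus 3 SD, cut at about 15% in these data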
ERa SRC1 inh = blocks coactivator binding to human estrogen receptor alpha; P03372; TR-FRET ER-alpha LBD / SRC-1 peptide, estradiol-bound; inhibition, % at 25.6 µM; 86,000 tested, 1.7% active; AID 629; in the data active = inhibition above about 50%
Of the large screens only hits and unclear results are named; the others gave an inactive call; [ ] = another dose, or the depositor's remark. Only some compounds are listed: those with a hit (about 2.8% of all), similar ones and a draw of the others.

O=S(=O)(c1cccc(-c2cn3cccnc3n2)c1)N1CCCCCC1	ERa SRC1 inh 58
O=C1c2cccc3cccc(c23)C(=O)N1c1ccc2ncccc2c1	ERa SRC1 inh 71[fluorescence artefact?]
O=C(CSc1nnc(-c2ccc(S(=O)(=O)N3CCOCC3)cc2)o1)c1ccccc1F	none
O=S(=O)(/N=C(\Sc1ccc(Cl)cc1)c1ccccc1)c1ccccc1	ERb coact inh 55.2[fluorescence artefact?], ERa SRC1 inh 77.3
Cn1c(=O)c2c(ncn2CCCNC2=CC(C)(C)CC(=O)C2)n(C)c1=O	ERb coact inh 52
COc1ccc2cc(CN(CC3COCCO3)S(=O)(=O)c3ccc(Cl)cc3)c(=O)[nH]c2c1 (stereo not given)	ERa SRC1 pot 234[fluorescence artefact?]
Cc1c(Br)c([N+](=O)[O-])nn1C(C)C(=O)Nc1ccc2c(c1)OCO2 (stereo not given)	none (no result: ERb coact inh, ERa SRC1 pot, ERa SRC1 inh)
CCOc1ccccc1NC(=O)Cn1nnc(-c2ccc(OCC)c(OCC)c2)n1	ERa SRC1 inh 53[fluorescence artefact?]
Cc1cc2c(ncn2C)c(NS(=O)(=O)c2cc(Cl)ccc2Cl)c1C	none (no result: ERb coact inh, ERa SRC1 pot, ERa SRC1 inh)
COc1ccc(N(CC(=O)Nc2ccc3c(c2)OCCO3)S(=O)(=O)c2c(C)noc2C)cc1	ERb coact inh 98.6[fluorescence artefact?]
COc1ccc(-c2nc3c(c(=O)[nH]c(=O)n3Cc3ccccc3)n2Cc2ccccc2)cc1	none (no result: ERb coact inh, ERa SRC1 pot, ERa SRC1 inh)
Cc1cccc(N=C2NC(=O)/C(=C3/C(=O)N(C)c4ccccc43)S2)c1C	ERa SRC1 inh 61
COc1ccc(C2N(S(=O)(=O)c3ccccc3)CCN2S(=O)(=O)c2ccc(C)cc2)cc1 (stereo not given)	none
N#Cc1c(NC(=O)CSc2ncnc3sccc23)oc(-c2ccco2)c1-c1ccco1	ERb coact inh 73[fluorescence artefact?], ERa SRC1 inh 90[fluorescence artefact?]
O=C(Nc1cccnc1)c1ccc(S(=O)(=O)N2CCCCCC2)cc1	ERa SRC1 inh 51.7[fluorescence artefact?]
CN(C)c1ccc(N2CN=C3SCC(=O)N3C2)cc1	ERb coact inh 86.0[fluorescence artefact?]
Cc1ccc(/C(N)=N/OC(=O)COc2ccccc2Cl)cc1	none (no result: ERb coact inh, ERa SRC1 pot, ERa SRC1 inh)
Cc1ccc(CSCC(=O)N/N=C/c2sccc2C)cc1	none (no result: ERb coact inh, ERa SRC1 pot, ERa SRC1 inh)
O=C(CN1CCSCC1)N/N=C/c1ccc(F)c(F)c1	none
CCn1c2ccccc2c2cc(C3C(C#N)=C(N)OC4=C3C(=O)CC(C)(C)C4)ccc21 (stereo not given)	none (no result: EphB4 ephrin blk)
COC(=O)c1ccccc1NC(=O)c1noc2c1CCCC2	none (no result: EphB4 ephrin blk)
CCC(C)(C(=O)NC1CCCCC1)N(Cc1ccco1)C(=O)c1ccccn1 (stereo not given)	none
C=CCn1c(=O)c2ccccc2n2c(SCc3c(C(=O)OCC)oc4ccccc34)nnc12	none (no result: EphB4 ephrin blk)
COc1cc(C2c3c(oc4ccc(Cl)cc4c3=O)C(=O)N2Cc2ccco2)cc(OC)c1OC (stereo not given)	ERa SRC1 inh 56.1 (no result: EphB4 ephrin blk)
CC(C)Sc1nnc([C@H](Cc2c[nH]c3ccccc23)NC(=O)OC(C)(C)C)o1	none
COc1ccc(-c2nn3c(-c4ccccc4)nnc3s2)cc1	ERa SRC1 pot 203[fluorescence artefact?]
O=c1[nH]c2cc3c(cc2cc1C(c1nnnn1Cc1ccccc1)N1CCCCCC1)OCCO3 (stereo not given)	ERa SRC1 pot 246.1[fluorescence artefact?]
C=C1CSc2nc3ccccc3c(=O)n21	none
COc1ccc(-c2noc(CSc3nnc(Cc4ccccc4)n3-c3cccc(C)c3)n2)cc1OC	ERa SRC1 pot active[fluorescence artefact?]
Cn1nc(C(=O)Nc2cccc(C(F)(F)F)c2)c2ccccc2c1=O	none (no result: ERb coact inh, ERa SRC1 pot, ERa SRC1 inh)
CCC(=O)Nc1nonc1-c1nc2ccccc2n1N(C(=O)CC)C(=O)CC	ERa SRC1 inh 58.6
O=C(NCCc1cccs1)C12CN(Cc3ccccc3)CC1C(c1cccc([N+](=O)[O-])c1)=NO2 (stereo not given)	none (no result: ERb coact inh, ERa SRC1 pot, ERa SRC1 inh)
O=C(Nc1ccncc1)c1cn(-c2ccccc2)nc1-c1cccs1	ERa SRC1 pot 229[fluorescence artefact?]
CCCNC(=O)c1ccc(-c2nc3ccccc3s2)s1	ERb coact inh 62.2, ERa SRC1 inh 54.5
CC(C)c1nnc(NC(=O)C2CCN(c3nc4ccccc4s3)CC2)s1	ERa SRC1 inh 67[fluorescence artefact?] (no result: EphB4 ephrin blk)
CCC(=O)Nc1cccc(NC(C)=O)c1	ERb coact inh 78, ERa SRC1 inh 84[fluorescence artefact?]
CCC(C)Nc1c2c(nc3c(-c4ccccc4)c(C)nn13)CCC2 (stereo not given)	none
CN1CCN(c2c3c(c(C#N)c4nc5ccccc5n24)CCCC3)CC1	none (no result: EphB4 ephrin blk)
CC1CCC(n2c(=S)[nH]c3ccccc3c2=O)CC1 (stereo not given)	ERa SRC1 pot 218.4[fluorescence artefact?]
O=C(NCc1ccco1)C(c1cccnc1)N(C(=O)Cn1nnc2ccccc21)c1ccc(F)cc1 (stereo not given)	none
Cc1cc2cc3c(cc2nc1SCC(=O)OC(C)C)OCO3	none (no result: ERb coact inh, ERa SRC1 pot, ERa SRC1 inh)
Nc1ccc(-c2n[nH]c(=O)c3ccccc23)cc1N	none
CC1(C)CC(=O)c2cnc(NCC3CCCO3)nc2C1 (stereo not given)	ERa SRC1 inh 55.0
CCCc1nc(SCC(=O)NCc2ccc3c(c2)OCO3)c2c(=O)n(C)c(=O)n(C)c2n1	none (no result: EphB4 ephrin blk)
CCOC(=O)c1c(C)[nH]c(C)c1C(=O)CSc1nnc(-c2ccc(OC(F)F)cc2)o1	ERa SRC1 pot 276.2
COC(=O)c1sccc1NC(=O)Cn1nnc(-c2ccc(C)cc2)n1	ERa SRC1 pot 212
O=C(CCCCCn1c(=S)[nH]c2ccc(Br)cc2c1=O)NCC1CCCO1 (stereo not given)	ERa SRC1 inh 52.1[fluorescence artefact?]
NS(=O)(=O)c1ccc(CCNC2CC(=O)N(Cc3ccccc3)C2=O)cc1 (stereo not given)	none
O=C(NC1CCS(=O)(=O)C1)c1c(NC(=O)C2COc3ccccc3O2)sc2c1CCCC2 (stereo not given)	ERa SRC1 inh 59.3
CCCc1cc(N2CCN(c3ccccn3)CC2)n2nc(C)c(-c3ccccc3)c2n1	ERa SRC1 pot 241.8[fluorescence artefact?]
CCc1cc(C(=O)COc2ccccc2F)c(O)cc1O	none
COCCOC(=O)c1c(C)n(C)c2ccc(OC(=O)C3CC3)cc12	none
CCOC(=O)CCSc1nnc(-c2cccnc2)n1-c1ccccc1OC	none
Cn1nc(C(=O)Nc2c(-c3ccccc3)nc3sccn23)c2ccccc2c1=O	ERa SRC1 inh 62.2[fluorescence artefact?]
CCCCNC(=O)C1CCCN1C(=O)Nc1ccccc1 (stereo not given)	none
Cc1ccc(NC(=O)CN(C)c2ccc(S(=O)(=O)N3CCN(C)CC3)cn2)cc1	ERa SRC1 pot 480.9[fluorescence artefact?]
CN1CCN(C2=C(Cl)C(=O)C(c3cnc(N4CCCCC4)s3)=C(Cl)C2=O)CC1	ERb coact inh 71.9[fluorescence artefact?]
CNc1ccc(Br)cc(C(=O)/C=C/c2cc(OC)ccc2OC)c1=O	ERb coact inh 65.1[fluorescence artefact?], ERa SRC1 inh 71.1[fluorescence artefact?]
O=C(CSc1nnnn1-c1cccc2c1CCCC2)NC1CCCC1	none
C/C(=N\NC(=O)CC1N=C(Cc2ccccc2)NNC1=O)c1ccc(Cl)cc1Cl (stereo not given)	none
Cc1snc2sc(C(=O)c3ccc(Br)cc3)c(N)c12	ERb coact inh 52, ERa SRC1 inh 71
COc1ccc(Br)cc1CNC(=O)C1CCCN(c2nc3ccccc3o2)C1 (stereo not given)	ERa SRC1 inh 64.3
Cc1cc(C(=O)CSc2nnc(-c3ccccc3)n2Cc2ccc3c(c2)OCO3)c(C)n1C	none
CCN1C(=O)CC(N2CCN(c3ccc(C(=O)c4ccccc4)cc3)CC2)C1=O (stereo not given)	none
C=CCn1c(COc2ccccc2F)nnc1SCC(=O)NC(=O)NCc1ccco1	ERb coact inh 53.7, ERa SRC1 inh 67.2[fluorescence artefact?] (no result: EphB4 ephrin blk)
O=C(CC1C(=O)N(c2ccccc2)C(=O)N1C1CCCCC1)Nc1ccccc1 (stereo not given)	none
Cn1c(=O)c2c(nc(SCC(=O)NCc3ccc4c(c3)OCO4)n2Cc2ccc(Cl)cc2)n(C)c1=O	ERb coact inh 53.7[fluorescence artefact?], ERa SRC1 inh 85.5[fluorescence artefact?]
O=C(CN1CCN(Cc2ccccc2)C1=O)NCc1cccs1	none
C=CCn1c(CNc2ccc(C)cc2)nnc1SCC(=O)N/N=C/c1ccc(O)cc1	none (no result: ERb coact inh, ERa SRC1 pot, ERa SRC1 inh)
COC(=O)C(OC(=O)c1ccc(OC)cc1)C(=O)OC	none
CCNC(=O)CSc1ncnc2sccc12	ERa SRC1 inh 66[fluorescence artefact?]

Source: PubChem BioAssay (several laboratories)
